D2 ag-1: Beta-Arrestin HTS for Positive Allosteric Modulators of the Human D2 Dopamine Receptor: Agonists. D(2) dopamine receptor (Homo sapiens), P14416. DiscoveRx PathHunter D2 beta-arrestin, luminescence, 90 min; 100% = 57 uM dopamine signal. activation, % (test concentration not listed). 360,000 tested, 0.084% active; in the data active = activation above about 40%; inconclusive = between about 15% and that limit
Target sequence (P14416 whole entry, looked up): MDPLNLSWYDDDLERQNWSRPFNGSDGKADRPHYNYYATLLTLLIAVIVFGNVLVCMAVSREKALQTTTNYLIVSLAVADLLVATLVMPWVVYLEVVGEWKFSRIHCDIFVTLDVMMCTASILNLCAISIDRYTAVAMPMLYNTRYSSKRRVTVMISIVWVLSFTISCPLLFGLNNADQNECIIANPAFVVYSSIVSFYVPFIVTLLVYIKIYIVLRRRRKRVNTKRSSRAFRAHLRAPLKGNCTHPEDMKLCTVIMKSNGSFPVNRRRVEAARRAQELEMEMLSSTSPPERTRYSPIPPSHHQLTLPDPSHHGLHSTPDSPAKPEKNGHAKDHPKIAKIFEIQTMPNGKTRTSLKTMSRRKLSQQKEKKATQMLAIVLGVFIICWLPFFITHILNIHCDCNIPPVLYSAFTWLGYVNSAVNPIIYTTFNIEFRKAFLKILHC
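Agonist mode: compounds alone added to overnight-plated D2 PathHunter cells for 90 min at 37 C, with 57 uM final dopamine (EC100) defining full response. Beta-arrestin recruitment detected by chemiluminescent reagent, read after 1 h at ambient temperature.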
D2 antagonist: HTS Assay for Allosteric Antagonists of the Human D2 Dopamine Receptor: Primary Screen for Antagonists. HEK293 TREx D2 cells, calcium flux, dopamine EC80. inhibition, % at 10 µM. 340,000 tested, 2% active; in the data active = inhibition above about 30%; inactive = below that, where a call was filed; also: 0% is about no effect
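Compounds are added to dye-loaded, induced HEK293 T-REx cells coupled to calcium release via D2; after a 3 min kinetic read an EC80 dopamine stimulus is given and fluorescence is recorded for 3 more min.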
D2 PAM-1: HTS Assay for Positive Allosteric Modulators of the Human D2 Dopamine Receptor: Primary Screen for Potentiators; AID 485347, 2010; potentiation, % at 10 µM; 340,000 tested, 0.34% active; HEK293 T-REx D2, calcium flux, EC20 dopamine potentiation; D(2) dopamine receptor (Homo sapiens), P14416;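 active = potentiation over 3 SD above the plate norm, cut at about 30% in these data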; also: 0% is about no effect
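Tetracycline-induced HEK293 T-REx cells force-coupled to calcium signalling expressed D2; compounds were pin-added after a 10 s baseline, read kinetically 180 s, then an EC20 dopamine challenge followed with a further 180 s calcium read.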
D2 PAM-2: Beta-Arrestin HTS for Positive Allosteric Modulators of the Human D2 Dopamine Receptor: Potentiators. AID 624464, 2012. 360,000 tested, 0.23% active. potentiation, % (test concentration not listed). D(2) dopamine receptor (Homo sapiens), P14416. DiscoveRx D2 beta-arrestin cells, luminescence, 90 min; 100% = 57 uM dopamine signal; in the data active = potentiation above about 50%; inconclusive = mostly about 30% to 49%
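PathHunter beta-arrestin assay in DiscoveRx D2 cells. Compounds were added with an EC20 of dopamine (50 nM final) for 90 min at 37 deg C. Luminescence was read 1 h after detection reagent, with 57 uM dopamine as the EC100 control.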
D2 ag-2: HTS Assay for Allosteric Agonists of the Human D2 Dopamine Receptor: Primary Screen for Agonists. HEK293 T-REx D2 cells, calcium flux agonist mode. activation, % at 2 µM. D(2) dopamine receptor (Homo sapiens), P14416. 340,000 tested, 0.53% active;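 active = activation over 3 SD above normal in the single-dose calcium agonist read, cut at about 30% in these data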; also: 0% is about no effect
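In this primary screen, compounds producing a positive calcium signal within 180 s of addition to tetracycline-induced, force-coupled HEK293 Trex D2 cells are flagged; cells are dye-loaded with a no-wash calcium kit beforehand.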
D3 ag: qHTS of D3 Dopamine Receptor Agonist: D3 Dopamine Receptor B-arrestin Agonist Confirmatory Assay. shares compounds with D2 ag-2. DiscoveRx D3 beta-arrestin cells, luminescence, 90 min. Potency, µM (doses to about 76.9 µM), inactives show top-dose activation, most hits filed as activators. 2,300 tested, 4% active. AID 720506, 2013;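 also: potency is read from the fitted curve at half-maximal effect; 100% = dopamine control response; nearly all actives have a fitted effect of over 70% in size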
D2 ag-3: qHTS of D3 Dopamine Receptor Agonist: D2 Dopamine Receptor B-arrestin Agonist Counterscreen. shares compounds with D2 ag-2. Potency, µM (doses to about 76.9 µM), without a hit: top-dose activation, actives largely listed as activators. 2,300 tested, 5.9% active. DiscoveRx PathHunter D2 beta-arrestin, luminescence, 90 min; response scale: percent relative to full dopamine signal; also: potency is read from the fitted curve at half-maximal effect; % of control where 0% means no effect; nearly all actives have a fitted effect of over 70% in size
* marks the source's active call; other numbers are inactive results; ? = inconclusive; nt = not tested or not shown. Sampled rows, rich in hits. Any-hit rate of the full collection: about 2.4%. Unless noted, calls follow the shape of the dose curve; as a rule, active = well fitted activation curve with a large enough effect; inconclusive = small, poorly fitted or top-dose-only effect; inactive = flat fitted curve, though single readings scatter.

SMILES	D2 ag-1	D2 antagonist	D2 PAM-1	D2 PAM-2	D2 ag-2	D3 ag	D2 ag-3
CCOc1ccc(C(=O)NCCS(=O)(=O)N2CCN(c3cccc(Cl)c3)CC2)cc1	nt	nt	24.7	nt	1.3	nt	nt
COc1cccc(CN2CCN(C(=O)c3cccs3)CC2)c1OC	?	70.9*	-24.6	-4.4	90.3*	?	?
COc1ccc(C(=O)Nc2ccc([N+](=O)[O-])cn2)cc1OC	0.0	16.6	-19.7	-26.8	-0.2	nt	nt
CCOC(=O)c1c(C)[nH]c(CCC(=O)Nc2cc(Cl)ccc2OC)c1C	nt	nt	-3.2	nt	nt	nt	nt
O=C(CN(C(=O)c1csnn1)c1ccccc1F)NCc1ccc2c(c1)OCO2	-3.2	-41.7	0.8	-12.8	0.2	nt	nt
O=C(CCN1CCN(c2ccccc2)CC1)N/N=C/c1ccc([N+](=O)[O-])o1	?	69.9*	-18.4	6.3	86.5*	0.4%	11.2µM*
CCOC(=O)c1c(NC(=O)c2nc(SCC)ncc2Cl)sc2c1CCCC2	nt	nt	13.3	nt	nt	nt	nt
Cc1cc2nc(C3CCN(CC4COc5ccccc5O4)CC3)[nH]c2cc1C (stereo not given)	4.2	10.7	-18.7	-8.5	46.9*	16.7%	?
COc1ccccc1NS(=O)(=O)c1ccc(N/N=C/C=C/c2ccccc2[N+](=O)[O-])c([N+](=O)[O-])c1	2.2	-0.9	-1.9	-11.2	-0.1	nt	nt
NNC(=O)CN1C(c2ccc(Cl)cc2)=Nc2ccc(Br)cc2C1c1ccccc1 (stereo not given)	-1.9	nt	-26.7	-31.8	0.3	nt	nt
CCN1CCN(c2ncnc3scc(-c4ccc(C)cc4)c23)CC1	109.8*	67.6*	-26.8	?	70.1*	8.3%	2.82µM*
Nc1ccc(-c2nc3cc([N+](=O)[O-])ccc3o2)cc1	-2.6	-6.3	18.4	-12.0	1.0	17.4%	6.8%
CCOc1ccc(NC(=O)CC2C(=O)N(c3cccc(C)c3)C(=O)N2Cc2ccco2)cc1 (stereo not given)	nt	nt	2.9	nt	-0.3	nt	nt
O=C(N1CCOCC1)n1nnc2ccccc21	-0.6	2.2	1.0	-1.6	-1.9	nt	nt
O=C(NCc1ccc2c(c1)OCO2)C1CCCN1C(=O)Nc1ccccc1 (stereo not given)	-0.7	66.0*	-6.1	-15.4	-0.3	-10.7%	-1.8%
CN(C)S(=O)(=O)c1ccc(NC(=O)/C=C/c2ccccc2Cl)cc1	?	13.1	18.1	-12.6	13.9	?	15.2%
O=C(CCS(=O)(=O)c1ccccc1)N(Cc1cccnc1)c1nc2c(Cl)cccc2s1	nt	nt	7.7	nt	1.2	nt	nt
C[C@@H]1CCCCCCCCC(=O)OCCN(C(=O)OC(C)(C)C)[C@H](C)CCCCCCCCC(=O)OCCN1C(=O)OC(C)(C)C	-2.0	nt	nt	-9.8	nt	nt	nt
Cc1cc(C)nc(/N=C(\N)Nc2ccc(OCCC(C)C)cc2)n1	2.8	51.9*	-21.7	-9.0	82.5*	-2.2%	27.4%
CCCCN(C)C(=O)C1CCN(CCCc2ccccc2)CC1	-1.0	17.7	-1.0	-23.5	5.9	-4.9%	6.0%
COc1ccc(-c2c(C#Cc3ccsc3)c3cc(-c4ccc5c(c4)OCCO5)ccc3n2C)cc1	-4.1	nt	nt	-2.4	nt	nt	nt
COc1ccccc1OCC(=O)NC1CCSc2ccccc21 (stereo not given)	-6.4	-7.5	-1.3	0.4	1.0	-8.3%	3.9%
COc1ccc(C(CNC(=O)c2cc3c(s2)CCC(C)C3)N2CCOCC2)cc1 (stereo not given)	-3.0	20.5	-26.5	-4.9	0.1	nt	nt
O=C(NCCN1CCN(c2ccccc2)CC1)Nc1ccccc1Cl	-5.4	34.6*	-26.0	-5.6	63.5*	?	11.4%
O=C(Nc1ccc(Cl)cc1)c1nc[nH]c1C(=O)N1CCc2ccccc2C1	-0.1	50.9*	-21.2	-13.9	2.3	-2.9%	-4.0%

Screening data from PubChem BioAssay.
